Cruzain inh noDet: blocks cruzain activity in detergent-free assay; P25779; purified cruzain, Z-FR-AMC fluorescence, no detergent; Potency, µM, without a hit: max response, negative = inhibition, actives largely listed as inhibitors; 200,000 compounds, 2.3% hits;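 also: plate controls were enzyme without inhibitor for no effect and buffer without enzyme for full effect; nearly all actives have a fitted effect of over 40% in size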
Target sequence (P25779 123-467 limits assumed): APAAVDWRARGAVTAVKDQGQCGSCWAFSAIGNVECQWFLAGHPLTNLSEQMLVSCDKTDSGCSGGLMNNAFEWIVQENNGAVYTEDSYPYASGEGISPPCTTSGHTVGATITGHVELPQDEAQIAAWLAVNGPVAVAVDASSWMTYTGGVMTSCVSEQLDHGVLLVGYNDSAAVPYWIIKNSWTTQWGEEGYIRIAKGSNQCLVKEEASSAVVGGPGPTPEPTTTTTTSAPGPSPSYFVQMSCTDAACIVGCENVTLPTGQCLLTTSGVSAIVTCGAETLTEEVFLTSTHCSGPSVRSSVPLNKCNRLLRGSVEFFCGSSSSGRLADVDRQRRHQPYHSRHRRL
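Purified cruzain at 1.5 nM, pre-incubated 15 min with compound at room temperature in 100 mM sodium acetate pH 5.5, 5 mM DTT, 0.00005% Triton X-100. Reaction started with 2 uM Z-FR-AMC; AMC fluorescence increase over 60 s gives rate.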
Cruzain Triton: blocks cruzain activity in presence of Triton detergent; purified cruzain, Z-FR-AMC fluorescence, 0.01% Triton; Potency, µM, without a hit: max response, negative = inhibition, most hits filed as inhibitors; 200,000 compounds, 0.43% hits; AID 1478;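 also: plate controls were neutral wells for no effect and buffer without enzyme for full effect; nearly all actives have a fitted effect of over 40% in size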
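Z-FR-AMC hydrolysis (2 uM substrate) by cruzain (1.5 nM) monitored kinetically at ex 360/em 450 nm after 15 min room-temperature compound exposure; 0.01% Triton X-100, pH 5.5, 5 mM DTT.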
Starred values were filed as active, the others as inactive; u = inconclusive; ! = not confirmed by another sample. Rows were chosen to be rich in hits. Some 2.4% of all compounds tested hit in one or more screens of this group. Calls follow the shape of the dose curve; as a rule, active = well fitted curve in the direction sought with a large enough effect; inconclusive = small, poorly fitted or top-dose-only effect, or another doubt; inactive = no such curve, though single readings can be large; an effect the other way counts as inactive or inconclusive. Potency is read from the fitted curve at half-maximal effect.

SMILES	Cruzain inh noDet	Cruzain Triton
O=C1C2=C(S[C@@H]3O[C@H](CO)[C@@H](O)[C@H](O)[C@H]3O2)C(=O)c2ccccc21	3.7%	4.2%
Cc1cccc(C(=O)Nc2ccc3oc(-c4cccc5c(Br)cccc45)nc3c2)c1	u	-0.3%
Cc1cccc(C)c1NC(=O)CN(C)S(=O)(=O)c1ccc2c(c1)n(C)c(=O)c(=O)n2C	-3.7%	-2.8%
CC1CCCN(CCOc2ccc(Br)cc2)C1 (stereo not given)	4.8%	2.8%
COc1ccc(NC(=O)COC(C)=O)cc1Cl	-0.3%	-0.3%
CCC(C)NC(=O)c1cc2n(n1)CCCN(Cc1ccc(C)cc1)C2=O (stereo not given)	21.4%	-1.0%
CC(=O)Oc1oc(-c2ccccc2)nc1/C=N/c1ccccn1	12.6µM*	14.1µM*
O=[As](O)(O)c1ccc(NCc2ccccc2)cc1	3.0%	2.4%
O=C(/C=C1\SC(=O)N(CC(=O)Nc2ccc(Cl)cc2)C1=O)Nc1ccc(F)cc1	u	-2.6%
O=c1oc2c(CN3CCOCC3)c(O)c(Cl)cc2c2c1CCC2	u	25.1µM*
CCOC(=O)Cn1c(=O)n(C2CCCCC2)c2nc(-c3ccc(CC)cc3)nc(C(N)=O)c21	-7.8%	0.3%
CC(=O)c1ccc2c(c1)C1C=CCC1C(c1ccncc1)N2 (stereo not given)	29.8%	-10.4%
COC(=O)c1sccc1NC(=O)/C=C/c1ccc(Cl)cc1	2.6%	-2.4%
O=C(CN1CCCC1)N/N=C/c1ccc(-c2cccc(Cl)c2)o1	-9.7%	-12.1%
COc1ccc(C(=O)N2CCN(c3nc4c(OC)cccc4s3)CC2)cc1OC	u	-8.9%
CCOc1cc(/C=N/NC(=O)CNc2ccc(C)cc2)ccc1OC(=O)c1ccccc1	10µM*	-2.7%
CCc1ccc(NC(=O)C(C)OC(=O)c2cccc(S(=O)(=O)N3CCc4ccccc4C3)c2)cc1 (stereo not given)	15.8µM*	-1.8%
COc1cc(C(=O)NCc2ccc3c(c2)CCN3C(=O)c2ccncc2)cc(OC)c1OC	26.1%	-0.1%
CCc1nnc(NC(=O)c2ccc(N3C(=O)CCC3=O)cc2)s1	-2.3%	-8.4%
O=c1c2cnn(-c3ccc(Cl)cc3)c2ncn1Cc1ccc(Cl)cc1Cl	6.2%	0.3%
Nc1nc(SCc2ccccc2Cl)nc2nc3c(cc12)CCCC3	3.7%	-14.9%
O=C(Cn1nnc(-c2ccccc2Cl)n1)N/N=C/c1ccc(-c2cccc(Cl)c2)o1	31.6µM*	-3.9%
O=C1CCSc2cccc3cccc(c23)N1	-6.7%	-4.2%
COC(=O)c1sccc1NC(=S)N1CCN(c2cccc(C)c2C)CC1	15.8µM*	-2.1%
CCC1CCc2c(sc(NC(=O)C3c4ccccc4Oc4ccccc43)c2C#N)C1 (stereo not given)	7.94µM*	-4.5%
SMILES	Cruzain inh noDet	Cruzain Triton
O=C(COc1ccccc1-c1ccccc1)N/N=C/c1ccc2ccccc2c1	20µM*	-1.7%
N#C[C@H](c1ccccc1)N1CCCN([C@@H](C#N)c2ccccc2)C1c1ccccc1O (stereo not given in full)	-0.8%	-1.1%
O=C1c2ccccc2C(Nc2cccnc2)N1Cc1ccc2c(c1)OCO2 (stereo not given)	-2.3%	-0.8%
Cc1cccc(NC(=O)C(NS(=O)(=O)c2cccc3nsnc23)c2ccccc2)c1C (stereo not given)	-21.4%	-4.1%
Cc1ccc(Nc2nc(-c3sc(NC(=O)c4ccc([N+](=O)[O-])cc4)nc3C)cs2)cc1	7.94µM*	-0.2%
C#CCOc1ccc(-c2nnc(Nc3cccc(C)c3)c3ccccc23)cc1	-3.4%	-7.1%
CC(Cl)CCl (stereo not given)	-6.5%	-2.0%
N#CCCn1c(=O)c(-c2ccc(F)cc2)nc2cnc(Oc3ccccc3)nc21	10.3%	1.5%
COc1cc(OC)c(NC(=O)N2CCc3c([nH]c4ccccc34)C2c2ccccc2F)cc1Cl (stereo not given)	15.8µM*	-3.5%
Cn1c(=O)c(C(=O)COC(=O)c2cc(C(F)(F)F)nc3ccccc23)c(N)n(Cc2ccccc2)c1=O	-11.9%	-4.3%
Cc1ccc(OCC(=O)Nc2nnc(S(=O)(=O)N3c4ccccc4CC3C)s2)cc1 (stereo not given)	13.3%	-10.9%
COc1ccc(C2Nc3ccccc3C(=O)N2Cc2ccco2)cc1CN1C(=O)c2ccccc2C1=O (stereo not given)	u	-0.7%
O=C(CNC(=O)c1ccc(Cl)cc1)OCC(=O)c1ccc2c(c1)OCCO2	10µM*	8.91µM*
Oc1c(C(c2ccccc2)N2CCOCC2)sc2nc(-c3ccco3)nn12 (stereo not given)	7.2%	-0.8%
O=S(=O)(CCC(F)=C(F)F)c1nnnn1C1CCCCC1	-5.2%	1.4%
NC(=O)C/C=C\CC(N)=O	27.8%	2.0%
Cc1ccc(-n2cc3c(c2-c2ccccc2Br)c(=O)n(C)c(=O)n3C)cc1N	-4.8%	-3.0%
CN(C)c1ccc(N=Cc2nc(-c3ccccc3)oc2OC(=O)c2ccccc2)cc1	u	-13.5%
Cc1oc(/N=C/c2c(O)ccc3ccccc23)c(C#N)c1C	12.6µM*	-9.6%
CCOC(=O)c1c(NC(=O)C2c3ccccc3Oc3ccccc32)sc(C)c1C	u	-4.1%
FC(F)(F)c1nc2ccc(SSc3ccc4nc(C(F)(F)F)[nH]c4c3)cc2[nH]1	-5.1%	-2.1%
O=C(/C=C1\SC(=O)N(CC(=O)Nc2ccc(F)cc2)C1=O)Nc1ccc(Cl)cc1	25.1µM*	-0.9%
O=C(COc1cccc(Cl)c1)Nc1nc(-c2ccc(S(=O)(=O)N3CCOCC3)cc2)cs1	12.6µM*	1.2%
O=C(Nc1ccc(Cn2cccn2)cc1)c1ccc(COc2cccc(Br)c2)cc1	-13.2%	-3.7%
Cc1cc2cc(CN(Cc3cccs3)C(=S)NCc3ccco3)c(=O)[nH]c2cc1C	u	-5.1%
SMILES	Cruzain inh noDet	Cruzain Triton
COc1ccc(N2CC(NC(=O)c3cc4ccccc4o3)CC2=O)cc1OC (stereo not given)	-6.2%	-0.8%
CC(C)c1cc(-c2nc(-c3ccc(Cl)cc3)no2)n[nH]1	9.8%	-11.5%
COc1cc(C2C(=O)N(C3CCCCC3)CC(=O)N2Cc2ccc(C)cc2)ccc1OC(C)C (stereo not given)	-7.2%	1.4%
COc1cc(NC(=O)CSc2nc3ccccc3n2-c2ccccc2)c(C)cc1[N+](=O)[O-]	7.94µM*	0.8%
CC(CCN)(CCN)[N+](=O)[O-]	0.8%	2.6%
COc1cc2c(cc1O)CC1c3c(cc(O)c(OC)c3-2)CCN1C (stereo not given)	31.6µM*!	-3.5%
COc1ccc(C2Nc3ccc4ccccc4c3-c3c2c(=O)oc2ccccc32)cc1 (stereo not given)	10µM*	5.6%
CCCN(CCC)CCCNC(=O)c1cc2cc3ccc(OC)cc3nc2o1	u	25.1µM*
COc1cc(OC)c(NC(=O)N2CCc3c(sc4c3CCCC4)C2c2ccccc2)cc1Cl (stereo not given)	10µM*	0.2%
OC[C@@H](O)CNc1ncnc2ccccc12	2.1%	1.1%
O=C(O)NCC1CCCCC1 (tested in a mixture with another compound)	-9.6%	2.1%
CN(C)c1ccc(-c2nc(-c3ccncc3)no2)cc1[N+](=O)[O-]	-6.0%	-2.4%
Cc1cccc(NC(=O)CN2C(=O)N/C(=C/c3ccc(C)s3)C2=O)c1	3.98µM*	-3.7%
COc1ccc(NS(=O)(=O)c2ccc(-n3nnc4ccccc43)c([N+](=O)[O-])c2)cc1	u	-5.8%

Source: PubChem
